The values below come from PubChem BioAssay (EPA / NIEHS).

Inconclusive results are not listed. The source made the active and inactive calls. Rule for the calls, unless noted: active = hit-call score of the fitted dose curve at least 0.9, where 1 is the maximum; inactive = score below 0.9.

In assay [1] the target is human Retinoid X Receptor beta (RXRb), RXRB (gene 6257) (UniProt P28702). Put plainly: ATG_RXRb_TRANS: Attagene TRANS-FACTORIAL HepG2 Assay for human Retinoid X Receptor beta (RXRb) (AID 2283013; active = hit-call score of the fitted dose curve at least 0.9, where 1 is the maximum). Put shortly:
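Readout is reporter transcript induction after 24 h dosing. It is measured by RT-PCR of total RNA followed by fluorescent capillary electrophoresis. HepG2 liver cells carry transfected multiple reporter units driven by an exogenous RXRb-Gal4 fusion; activity is relative to DMSO.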

Assay [2] addresses human Thyroid Receptor alpha (THRa1), THRA (gene 7067) (UniProt P10827). Put plainly: ATG_THRa1_TRANS: Attagene TRANS-FACTORIAL HepG2 Assay for human Thyroid Receptor alpha (THRa1) (AID 2283014; active = hit-call score of the fitted dose curve at least 0.9, where 1 is the maximum). Put shortly:
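Transcripts from GAL4-UAS-driven reporters, measured after 24 h compound exposure by RT-PCR plus capillary electrophoresis of 6-FAM-labeled fragments, were fitted for gain of signal relative to DMSO. Cells: transiently transfected HepG2 expressing NR-Gal4 chimeras.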

Assay [3] deals with human Vitamin D Receptor (VDR), VDR (gene 7421) (UniProt P11473). Put plainly: ATG_VDR_TRANS: Attagene TRANS-FACTORIAL HepG2 Assay for human Vitamin D Receptor (VDR) (AID 2283022; active = hit-call score of the fitted dose curve at least 0.9, where 1 is the maximum). Put shortly:
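Transactivation by an exogenous VDR-Gal4 chimera in transiently transfected HepG2 cells was measured as reporter transcript level 24 hours after chemical treatment. RT-PCR products were analysed by capillary electrophoresis and fitted in the positive direction relative to DMSO.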

In assay [4] the target is Retinoic acid receptor RXR-alpha (Homo sapiens) (UniProt P19793). Kind of assay: ATG_RXRa_TRANS: Attagene TRANS-FACTORIAL HepG2 Assay for human Retinoid X Receptor alpha (RXRa) (AID 2283012; active = hit-call score of the fitted dose curve at least 0.9, where 1 is the maximum). The method in brief: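 TRANS format reporting activity of exogenous RXRa-Gal4 chimera in transiently transfected HepG2, 24 h exposure. Reporter transcripts quantified by RT-PCR with capillary electrophoresis, with gain of signal scored relative to DMSO.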

Read-out in assay [5]: E-selectin (Homo sapiens) (UniProt P16581)
Put plainly: BSK_3C_Eselectin: BioMAP Diversity Plus: 3C Assay for Eselectin Biomarker Activity (AID 2283015).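 For outcome: cell surface E-selectin protein quantified by ELISA 24 h after dosing.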 As to conditions: primary human endothelial cells (HUVEC); actives raise or lower the signal. Put shortly: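 E-selectin ELISA readout, fitted bidirectionally relative to DMSO, taken 24 h post-dosing in HUVEC cultures of the 3C system. Overt cytotoxicity tracked with sulforhodamine B staining of parallel wells.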

Read-out in assay [6]: Interleukin-1 alpha (IL1a), IL1A (gene 3552)
Put plainly: BSK_BE3C_IL1a: BioMAP Diversity Plus: BE3C Assay for Interleukin-1 alpha (IL1a) Biomarker Activity (AID 2283016). To be noted: primary human bronchial epithelial cells; actives raise or lower the signal. Put shortly:
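IL-1a measured by ELISA after 24 h treatment of human primary bronchial epithelial cells, with gain or loss of signal fitted versus DMSO. Parallel cultures stained with SRB gauge overt cytotoxicity.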

Read-out in assay [7]: Monocyte Chemoattractant Protein-1 (MCP1), CCL2 (gene 6347)
Put plainly: BSK_3C_MCP1: BioMAP Diversity Plus: 3C Assay for Monocyte Chemoattractant Protein-1 (MCP1) Biomarker Activity (AID 2283017). To be noted: primary human endothelial cells (HUVEC); actives raise or lower the signal. Put shortly:
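MCP-1 was measured by ELISA 24 h after dosing in primary HUVEC 3C cultures and fitted in both directions relative to DMSO; cytotoxicity was checked by SRB total-protein staining in parallel wells.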

Read-out in assay [8]: Monocyte Chemoattractant Protein-1 (MCP1), CCL2 (gene 6347)
Put plainly: BSK_4H_MCP1: BioMAP Diversity Plus: 4H Assay for Monocyte Chemoattractant Protein-1 (MCP1) Biomarker Activity (AID 2283018). As to conditions: primary human endothelial cells (HUVEC); actives raise or lower the signal. Put shortly: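 ELISA of MCP-1 (CCL2) 24 h after chemical dosing of HUVEC in the BioMAP 4H system. Gain or loss versus DMSO fitted; parallel SRB staining (560 nm) tracked overt cytotoxicity.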

Read-out in assay [9]: Interleukin-8 (IL8), CXCL8 (gene 3576)
Put plainly: BSK_3C_IL8: BioMAP Diversity Plus: 3C Assay for Interleukin-8 (IL8) Biomarker Activity (AID 2283020). To be noted: primary human endothelial cells (HUVEC); actives raise or lower the signal. The method in brief: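 IL-8 was measured by ELISA in HUVEC cultures 24 h after chemical dosing, with gain or loss of signal fitted relative to DMSO. Parallel SRB total-protein staining tracked overt cytotoxicity.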

Read-out in assay [10]: Monokine induced gamma interferon (MIG), CXCL9 (gene 4283)
Put plainly: BSK_3C_MIG: BioMAP Diversity Plus: 3C Assay for Monokine induced gamma interferon (MIG) Biomarker Activity (AID 2283021). As to conditions: primary human endothelial cells (HUVEC); actives raise or lower the signal. The method in brief:
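ELISA measurement of MIG in human umbilical vein endothelial cells 24 h after treatment. Cytotoxicity tracked by SRB staining in parallel cultures; gain or loss of signal fitted relative to DMSO.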

Assay [11] in a line: BSK_3C_SRB: Viability Assessment in the BioMAP Diversity Plus: 3C Assay (AID 2283023).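 Note: fitted both ways against DMSO so a hit may be signal rise or drop.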 To be noted: primary human endothelial cells (HUVEC). Put shortly:
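Cytotoxicity readout in parallel HUVEC 3C cultures: after 24 h compound exposure, cells fixed with 10% TCA, stained with 0.1% SRB and read at 560 nm. Gain or loss relative to DMSO fitted.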

Read-out in assay [12]: Matrix Metallopeptidase 1 (MMP1), MMP1 (gene 4312)
Kind of assay: BSK_BE3C_MMP1: BioMAP Diversity Plus: BE3C Assay for Matrix Metallopeptidase 1 (MMP1) Biomarker Activity (AID 2283024). As to conditions: primary human bronchial epithelial cells; actives raise or lower the signal. The method in brief:
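ELISA measurement of MMP-1 after 24 h compound exposure of primary human bronchial epithelial cells. Changes in either direction fitted relative to DMSO; parallel SRB staining checked overt cytotoxicity.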

The nature of assay [13]: BSK_3C_Vis: BioMAP Diversity Plus: 3C Assay for Morphology Visualization (AID 2283025).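 For AC50: light microscopy image of cell morphology used as background control.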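 Note: fitted both ways so gain or loss versus DMSO counts.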 As to conditions: primary human endothelial cells (HUVEC). The method in brief: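 Light-microscopy visualization of HUVEC cultures at 24 h post-treatment, with DMSO as baseline for bidirectional fitting.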
Assay [14] in a line: BSK_4H_SRB: Viability Assessment in the BioMAP Diversity Plus: 4H Assay (AID 2283027).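 For AC50: curves fitted both ways versus DMSO so AC50 may be loss or gain.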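 Note: cells exposed to compound for 24 h before staining.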 As to conditions: primary human endothelial cells (HUVEC). The method in brief: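 HUVEC, 24 h post-dose; 10% TCA fix, 0.1% SRB stain, A560 nm. Total protein = overt cytotoxicity, parallel to biomarker read. Bidirectional fit vs DMSO baseline.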
Assay [15] in a line: BSK_BE3C_SRB: Viability Assessment in the BioMAP Diversity Plus: BE3C Assay (AID 2283028). As to conditions: primary human bronchial epithelial cells. Put shortly:
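Cytotoxicity read-out: SRB (0.1%) staining of TCA-fixed (10%) human lung bronchial epithelial cells, absorbance 560 nm, 24 h post-dosing. Curves fitted both directions relative to DMSO.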

Read-out in assay [16]: Thrombomodulin, THBD (gene 7056)
Put plainly: BSK_3C_Thrombomodulin: BioMAP Diversity Plus: 3C Assay for Thrombomodulin Biomarker Activity (AID 2283029). To be noted: primary human endothelial cells (HUVEC); actives raise or lower the signal. The method in brief: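 ELISA measurement of thrombomodulin on HUVEC surface 24 h after chemical dosing; activity fitted in both directions relative to DMSO vehicle.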

Read-out in assay [17]: Urokinase-type plasminogen activator receptor (uPAR), PLAUR (gene 5329)
Kind of assay: BSK_4H_uPAR: BioMAP Diversity Plus: 4H Assay for Urokinase-type plasminogen activator receptor (uPAR) Biomarker Activity (AID 2283030). To be noted: primary human endothelial cells (HUVEC); actives raise or lower the signal. Put shortly:
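uPAR level read by ELISA on HUVEC cultures (BioMAP 4H) 24 h post-dosing, analyzed for gain or loss relative to DMSO. Parallel SRB staining assessed overt cytotoxicity.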

Read-out in assay [18]: Human Leukocyte Antigen - DR isotype (HLADR), HLA-DRA (gene 3122)
Put plainly: BSK_3C_HLADR: BioMAP Diversity Plus: 3C Assay for Human Leukocyte Antigen - DR isotype (HLADR) Biomarker Activity (AID 2283019).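 Note: ELISA of cell-surface HLA-DR on HUVEC 24 h after dosing.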 To be noted: primary human endothelial cells (HUVEC); actives raise or lower the signal. The method in brief: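 Bidirectional fitting against DMSO was applied to the HLA-DR ELISA signal from human umbilical vein endothelial cells, 24 h post-dose. Cytotoxicity came from parallel SRB total-protein staining; 3C proliferation was counted by SRB at 48 h.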

human Thyroid Receptor alpha (THRa1), THRA (gene 7067), sequence (P10827 whole entry, looked up, the tested form may be a part): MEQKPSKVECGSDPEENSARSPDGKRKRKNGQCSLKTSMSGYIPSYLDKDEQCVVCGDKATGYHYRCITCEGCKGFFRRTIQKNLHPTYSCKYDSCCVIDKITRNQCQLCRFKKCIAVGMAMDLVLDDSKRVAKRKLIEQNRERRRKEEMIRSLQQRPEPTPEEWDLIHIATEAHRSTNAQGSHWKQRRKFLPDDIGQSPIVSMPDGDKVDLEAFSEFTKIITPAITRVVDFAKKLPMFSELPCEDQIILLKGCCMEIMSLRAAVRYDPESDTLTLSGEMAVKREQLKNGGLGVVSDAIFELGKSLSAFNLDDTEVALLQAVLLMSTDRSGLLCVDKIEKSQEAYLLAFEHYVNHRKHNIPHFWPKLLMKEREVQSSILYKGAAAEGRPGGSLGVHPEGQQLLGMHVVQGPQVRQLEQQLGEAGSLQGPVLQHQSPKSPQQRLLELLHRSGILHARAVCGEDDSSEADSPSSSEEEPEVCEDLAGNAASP
Retinoic acid receptor RXR-alpha (Homo sapiens), sequence (P19793 whole entry, looked up, the tested form may be a part): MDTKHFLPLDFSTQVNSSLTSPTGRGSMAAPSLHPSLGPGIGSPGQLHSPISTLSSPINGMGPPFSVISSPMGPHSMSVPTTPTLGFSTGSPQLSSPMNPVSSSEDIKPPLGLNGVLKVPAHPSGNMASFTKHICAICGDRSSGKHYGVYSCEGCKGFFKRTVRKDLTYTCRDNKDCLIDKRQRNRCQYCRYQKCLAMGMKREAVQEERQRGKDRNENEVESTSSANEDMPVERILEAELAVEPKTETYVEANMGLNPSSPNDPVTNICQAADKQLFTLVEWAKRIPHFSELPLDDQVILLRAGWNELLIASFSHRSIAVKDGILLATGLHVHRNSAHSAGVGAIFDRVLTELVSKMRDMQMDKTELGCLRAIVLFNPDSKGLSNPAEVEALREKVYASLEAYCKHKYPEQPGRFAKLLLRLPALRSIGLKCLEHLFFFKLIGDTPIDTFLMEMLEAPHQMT
E-selectin (Homo sapiens), sequence (P16581 whole entry, looked up): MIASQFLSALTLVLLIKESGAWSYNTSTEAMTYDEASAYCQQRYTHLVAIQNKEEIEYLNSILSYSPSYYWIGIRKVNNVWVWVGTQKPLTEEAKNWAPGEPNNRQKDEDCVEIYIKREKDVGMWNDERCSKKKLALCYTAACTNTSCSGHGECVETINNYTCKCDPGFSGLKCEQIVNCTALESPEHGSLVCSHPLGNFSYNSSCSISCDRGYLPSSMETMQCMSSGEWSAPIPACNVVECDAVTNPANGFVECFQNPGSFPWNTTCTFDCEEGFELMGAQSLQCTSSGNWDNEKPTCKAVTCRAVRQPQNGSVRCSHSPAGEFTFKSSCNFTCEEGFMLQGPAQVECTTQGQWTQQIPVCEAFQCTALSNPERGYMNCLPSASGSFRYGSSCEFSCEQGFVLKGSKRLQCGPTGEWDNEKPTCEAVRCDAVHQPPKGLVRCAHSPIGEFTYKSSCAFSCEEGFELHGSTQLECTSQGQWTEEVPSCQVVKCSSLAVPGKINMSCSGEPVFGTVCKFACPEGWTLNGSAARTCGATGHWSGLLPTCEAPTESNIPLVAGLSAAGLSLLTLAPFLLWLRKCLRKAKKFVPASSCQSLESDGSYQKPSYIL
human Vitamin D Receptor (VDR), VDR (gene 7421), sequence (P11473 whole entry, looked up, the tested form may be a part): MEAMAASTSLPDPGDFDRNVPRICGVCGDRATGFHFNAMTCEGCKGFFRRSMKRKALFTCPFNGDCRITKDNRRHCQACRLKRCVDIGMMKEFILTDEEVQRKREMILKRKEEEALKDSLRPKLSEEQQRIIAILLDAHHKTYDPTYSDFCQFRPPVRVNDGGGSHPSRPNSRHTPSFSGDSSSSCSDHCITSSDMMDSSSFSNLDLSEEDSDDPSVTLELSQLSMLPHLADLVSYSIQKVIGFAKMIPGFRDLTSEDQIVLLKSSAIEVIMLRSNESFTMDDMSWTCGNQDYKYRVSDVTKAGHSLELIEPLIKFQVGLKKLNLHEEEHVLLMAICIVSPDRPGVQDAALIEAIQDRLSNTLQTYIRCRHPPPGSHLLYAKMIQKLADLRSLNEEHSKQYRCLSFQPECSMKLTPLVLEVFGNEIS
human Retinoid X Receptor beta (RXRb), RXRB (gene 6257), sequence (P28702 whole entry, looked up, the tested form may be a part): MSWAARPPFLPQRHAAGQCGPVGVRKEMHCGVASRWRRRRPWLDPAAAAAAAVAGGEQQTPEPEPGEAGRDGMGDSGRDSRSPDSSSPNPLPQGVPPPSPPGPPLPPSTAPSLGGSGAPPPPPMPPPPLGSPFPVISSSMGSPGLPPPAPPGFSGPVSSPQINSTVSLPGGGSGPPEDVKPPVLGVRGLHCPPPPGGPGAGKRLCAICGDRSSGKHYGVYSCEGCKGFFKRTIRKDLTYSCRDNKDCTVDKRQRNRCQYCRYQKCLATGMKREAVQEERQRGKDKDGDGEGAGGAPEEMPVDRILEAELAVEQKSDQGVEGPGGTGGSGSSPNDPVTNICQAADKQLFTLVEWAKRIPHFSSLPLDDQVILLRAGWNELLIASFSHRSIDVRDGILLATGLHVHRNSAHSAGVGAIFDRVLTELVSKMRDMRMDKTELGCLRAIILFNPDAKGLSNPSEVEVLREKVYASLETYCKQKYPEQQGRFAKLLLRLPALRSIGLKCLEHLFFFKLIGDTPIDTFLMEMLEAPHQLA

As for `c1cc2cccc3c4cccc5cccc(c(c1)c23)c54`, the result in assay [1], in assay [2] and in assay [3] was inactive.
Take `Nc1cc(Cl)c(-c2cc(Cl)c(N)cc2Cl)cc1Cl`: the outcome in assay [4], in assay [2] and in assay [3] was inactive.
Regarding `Oc1c(Cl)ccc(Cl)c1Cl`, the result in [4] and in assay [3] was inactive.
Regarding `O=C(C=C(O)C(F)(F)F)C(F)(F)F`, the compound was called inactive in [4] and in assay [3].
For `N=C(N)c1ccc(OCCCCCOc2ccc(C(=N)N)cc2)cc1`, the compound was classed as inactive in [4], in [6], in [7], in [8], in assay [10] and in [3]. Also, the outcome in assay [11], in assay [12], in assay [14], in assay [15] and in assay [16] was inactive. Further, the AC50 was 0.932 µM (active) in assay [5], 12.3 µM (active) in [9], 8.61 µM (active) in assay [13] and 3.47 µM (active) in assay [17].
For `CCO[Si](C)(C)OCC`, the compound was called inactive in assay [1].
Turning to `O=C(F)C(F)(F)C(F)(F)C(F)(F)C(=O)F`, the compound was called inactive in [4] and in assay [3].
Consider `Clc1ccc2c(Cl)ccnc2c1`, for which, in [2], the outcome was inactive.
`CC(C)c1c(C(=O)Nc2ccccc2)c(-c2ccccc2)c(-c2ccc(F)cc2)n1CC[C@@H](O)C[C@@H](O)CC(=O)O`: the call in assay [3] was inactive.
Consider `Cc1ccc2ccc3ccc(C)cc3c2c1`, for which the compound was called inactive in assay [3].
As to `C=COC(=O)C(C)(C)CCCCCC`, the outcome in assay [2] and in [15] was inactive. Moreover, the AC50 in assay [5] was 32.7 µM (active); in assay [6] it was 34.9 µM (active); in [7], 31.3 µM (active); in assay [8], 20 µM (active); in assay [9] it was 30.2 µM (active); in assay [11], 34.6 µM (active). The AC50 in assay [12] is 3.97 µM (active); in assay [13] it was 37.8 µM (active); in assay [14], 34.3 µM (active); in assay [16], 20 µM (active); in assay [17], 32.6 µM (active).
Turning to `FC1(F)C=CC(F)(F)C1(F)F`, in assay [2], the call was inactive.
As to `COc1ccc(C#N)cc1`, the call in [3] was inactive.
On to `C=C(c1ccc(C(=O)O)cc1)c1cc2c(cc1C)C(C)(C)CCC2(C)C`, for which the compound was classed as inactive in assay [2].
Consider `CCc1ccccc1O`, for which the call in assay [2] was inactive.
Consider `COc1cccc(O)c1`, for which the result in assay [2], in [5], in [6], in assay [7], in assay [8] and in [9] was inactive. In addition, the result in assay [11], in [13], in assay [14], in [15], in [16] and in [17] was inactive. Besides, the AC50 in assay [12] was 0.193 µM (active).
For `O=C1NS(=O)(=O)c2ccccc21`, the compound was called inactive in assay [1], in assay [5], in assay [6], in assay [7], in [8] and in assay [18]. In addition, the outcome in assay [9], in assay [11], in assay [12], in assay [13], in assay [14] and in assay [15] was inactive. Further, the outcome in [16] and in [17] was inactive.
Turning to `Nc1ccc(O)c(C(=O)O)c1`, in [3], the outcome was inactive.
For `CCCCCCCC(OC)OC`, the compound was called inactive in assay [3].
As to `CCCCCCc1ccc(N)cc1`, the outcome in [2] was inactive.
